According to PubChem BioAssay (EPA / NIEHS):
Activity calls are given as the source filed them. How the source made its calls: active means hit-call score of the fitted dose curve at least 0.9, where 1 is the maximum; inactive means score below 0.9.

How the values were obtained:
Conditions in all cases: mRNA level, 48 h; actives raise or lower the signal
[1] = read-out: Paternally Expressed 10 (PEG10), PEG10 (gene 23089); assay: LTEA_HepaRG_PEG10: Life Technologies and Expression Analysis (LTEA) Assay for Paternally Expressed 10 (PEG10) using HepaRG (AID 2283520)
Summary of the method: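 Differentiated HepaRG cells, plated 48 h then switched to serum-free induction medium, were exposed in duplicate for 48 h to eight half-log concentrations topping at 100 uM in 0.5% DMSO. PEG10 mRNA was quantified by TaqMan qRT-PCR, normalised to ACTB, GAPDH and POLR2A.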

[2] = read-out: Nuclear factor NF-kappa-B p105 subunit (Homo sapiens) (UniProt P19838); assay: LTEA_HepaRG_NFKB1: Life Technologies and Expression Analysis (LTEA) Assay for Nuclear Factor Kappa B Subunit 1 (NFKB1) using HepaRG (AID 2283521);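 further: TaqMan qRT-PCR transcript normalised to ACTB GAPDH and POLR2A housekeeping genes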
Summary of the method: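 Differentiated human HepaRG cells were exposed for 48 h in serum-free induction medium to eight concentrations (top 100 uM, half-log steps, 0.5% DMSO), in duplicate. NFKB1 mRNA was measured by TaqMan qRT-PCR, normalized to ACTB/GAPDH/POLR2A, and fitted bidirectionally against DMSO.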

[3] = read-out: Protein phosphatase 2A (PPP2R4), PTPA (gene 5524); assay: LTEA_HepaRG_PPP2R4: Life Technologies and Expression Analysis (LTEA) Assay for Protein phosphatase 2A (PPP2R4) using HepaRG (AID 2283522)
Summary of the method: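 Differentiated HepaRG cells in serum-free induction medium were exposed in duplicate for 48 h to eight concentrations, top 100 uM with half-log dilutions, in 0.5% DMSO. PPP2R4 mRNA was quantified by TaqMan qRT-PCR, normalized to ACTB, GAPDH and POLR2A.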

[4] = read-out: Phosphatase and tensin (PTEN), PTEN (gene 5728); assay: LTEA_HepaRG_PTEN: Life Technologies and Expression Analysis (LTEA) Assay for Phosphatase and tensin (PTEN) using HepaRG (AID 2283523)
Summary of the method: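 Read-out is PTEN transcript level by multiplexed TaqMan qRT-PCR after 48 h chemical treatment of human HepaRG cultures in serum-free induction medium. Concentrations spanned 100 uM downward in half-log steps, 0.5% DMSO throughout; activity fitted in both directions against vehicle.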

[5] = read-out: solute carrier (SLC22A1), SLC22A1 (gene 6580); assay: LTEA_HepaRG_SLC22A1: Life Technologies and Expression Analysis (LTEA) Assay for solute carrier (SLC22A1) using HepaRG (AID 2283524)
Summary of the method: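 HepaRG (human liver line), 48 h dosing in serum-free induction medium; 8 conc., half-log down from 100 uM, 0.5% DMSO vehicle, duplicates. Endpoint: SLC22A1 mRNA, qRT-PCR, housekeeping-normalized; gain/loss fit vs DMSO.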

[6] = read-out: Pyruvate Dehydrogenase Kinase 4 (PDK4), PDK4 (gene 5166); assay: LTEA_HepaRG_PDK4: Life Technologies and Expression Analysis (LTEA) Assay for Pyruvate Dehydrogenase Kinase 4 (PDK4) using HepaRG (AID 2283525)
Summary of the method: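 In this multiplexed human HepaRG expression assay, cells are treated 48 h with test chemicals across an eight-point range starting at 100 uM. PDK4 mRNA changes, normalized to ACTB/GAPDH/POLR2A, are fitted in both directions relative to vehicle.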

[7] = read-out: NAD(P)H dehydrogenase [quinone] 1 (NQO1), NQO1 (gene 1728); assay: LTEA_HepaRG_NQO1: Life Technologies and Expression Analysis (LTEA) Assay for NAD(P)H dehydrogenase [quinone] 1 (NQO1) using HepaRG (AID 2283526)
Summary of the method: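 Differentiated HepaRG cells, plated 48 h and then switched to serum-free induction medium, were exposed in duplicate for 48 h to 8-point half-log concentrations up to 100 uM in 0.5% DMSO. mRNA measured by qRT-PCR, normalized to ACTB, GAPDH, POLR2A; bidirectional fit versus DMSO.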

[8] = read-out: Nuclear factor erythroid 2-related factor 2 (Homo sapiens) (UniProt Q16236); assay: LTEA_HepaRG_NFE2L2: Life Technologies and Expression Analysis (LTEA) Assay for Nuclear factor erythroid 2-related factor 2 (NFE2L2) Transcription Factor using HepaRG (AID 2283527);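 further: TaqMan qRT-PCR transcript level normalised to ACTB GAPDH and POLR2A housekeeping genes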
Summary of the method: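 Transcript level of NFE2L2 is the read-out, measured by microfluidic TaqMan qRT-PCR and normalized to three housekeeping genes. Human HepaRG cultures received test chemical for 48 h at up to 100 uM in half-log steps. Gain or loss of signal is fitted relative to 0.5% DMSO.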

[9] = read-out: Signal transducer and activator of transcription 3 (Homo sapiens) (UniProt P40763); assay: LTEA_HepaRG_STAT3: Life Technologies and Expression Analysis (LTEA) Assay for Signal transducer and activator of transcription (STAT3) using HepaRG (AID 2283529)
Summary of the method: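 Read-out is STAT3 mRNA level by qRT-PCR, normalized to three housekeeping genes, in human HepaRG liver cells treated for 48 h. Concentrations ran from 100 uM downward in half-log steps; curves were fitted for gain or loss relative to 0.5% DMSO.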

[10] = read-out: solute carrier (SLCO1B1), SLCO1B1 (gene 10599); assay: LTEA_HepaRG_SLCO1B1: Life Technologies and Expression Analysis (LTEA) Assay for solute carrier (SLCO1B1) using HepaRG (AID 2283530)
Summary of the method: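 Gain or loss of SLCO1B1 mRNA is fitted against the 0.5% DMSO vehicle in human HepaRG liver cells treated 48 h at up to 100 uM in half-log steps. Expression comes from qRT-PCR normalized to endogenous controls.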

[11] = read-out: sulfotransferase 2A1 (SULT2A1), SULT2A1 (gene 6822); assay: LTEA_HepaRG_SULT2A1: Life Technologies and Expression Analysis (LTEA) Assay for sulfotransferase 2A1 (SULT2A1) using HepaRG (AID 2283531)
Summary of the method: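 Cells were plated and cultured 48 h, switched to serum-free induction medium, then dosed in duplicate for 48 h (8 concentrations, max 100 uM). RNA was isolated and SULT2A1 expression measured by qRT-PCR; gain or loss of signal fitted relative to DMSO.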

[12] = read-out: Transforming Growth Factor (TGFA), TGFA (gene 7039); assay: LTEA_HepaRG_TGFA: Life Technologies and Expression Analysis (LTEA) Assay for Transforming Growth Factor (TGFA) using HepaRG (AID 2283532)
Summary of the method: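 HepaRG (human liver line), 48 h exposure, 8 conc. half-log down from 100 uM, 0.5% DMSO vehicle, duplicates; serum-free induction medium. TGFA mRNA by TaqMan qRT-PCR, ACTB/GAPDH/POLR2A normalization; gain/loss fit vs DMSO.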

TIMP1, TIMP1 (gene 7076) = assay: LTEA_HepaRG_TIMP1: Life Technologies and Expression Analysis (LTEA) Assay for TIMP1 using HepaRG (AID 2283534)
Summary of the method: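 We dosed human liver HepaRG cultures for 48 hours with up to 100 uM test chemical and measured TIMP1 expression by qRT-PCR. Activity in either direction is fitted relative to the 0.5% DMSO vehicle.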

[13] = read-out: Tumor necrosis factor receptor 1 (TNFRSF1A), TNFRSF1A (gene 7132); assay: LTEA_HepaRG_TNFRSF1A: Life Technologies and Expression Analysis (LTEA) Assay for Tumor necrosis factor receptor 1 (TNFRSF1A) using HepaRG (AID 2283535)
Summary of the method: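 Expression of TNFRSF1A in human HepaRG liver cells was measured by qRT-PCR 48 h after chemical dosing (maximum 100 uM). Bidirectional curve fitting used 0.5% DMSO as baseline.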

[14] = read-out: Thyroid Hormone Responsive (THRSP), THRSP (gene 7069); assay: LTEA_HepaRG_THRSP: Life Technologies and Expression Analysis (LTEA) Assay for Thyroid Hormone Responsive (THRSP) using HepaRG (AID 2283536)
Summary of the method: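 mRNA induction or loss relative to 0.5% DMSO vehicle was fitted bidirectionally across an eight-point curve whose highest exposure was 100 uM. Human HepaRG liver cells received chemicals in duplicate over 48 h before RNA extraction.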

[15] = read-out: Cellular tumor antigen p53 (Homo sapiens) (UniProt P04637); assay: LTEA_HepaRG_TP53: Life Technologies and Expression Analysis (LTEA) Assay for Tumor Protein P53 (TP53) using HepaRG (AID 2283537)
Summary of the method: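 HepaRG, 48 h exposure, top 100 uM, half-log 8-point, 0.5% DMSO vehicle, duplicates. Read: TP53 mRNA by TaqMan qRT-PCR, normalised to ACTB/GAPDH/POLR2A; bidirectional fit vs DMSO.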

[16] = read-out: UDP glucuronosyltransferase (UGT1A1), UGT1A1 (gene 54658); assay: LTEA_HepaRG_UGT1A1: Life Technologies and Expression Analysis (LTEA) Assay for UDP glucuronosyltransferase (UGT1A1) using HepaRG (AID 2283538)
Summary of the method: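 Differentiated human HepaRG cells in serum-free induction medium were exposed in duplicate for 48 h to eight half-log concentrations up to 100 uM in 0.5% DMSO. UGT1A1 mRNA was quantified by TaqMan qRT-PCR, normalized to ACTB, GAPDH and POLR2A, and fitted bidirectionally against DMSO.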

[17] = read-out: UDP glucuronosyltransferase (UGT1A6), UGT1A6 (gene 54578); assay: LTEA_HepaRG_UGT1A6: Life Technologies and Expression Analysis (LTEA) Assay for UDP glucuronosyltransferase (UGT1A6) using HepaRG (AID 2283539)
Summary of the method: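 Endpoint is UGT1A6 transcript induction or loss in a human liver cell line, quantified by TaqMan qRT-PCR 48 h after dosing. Concentrations ran from 100 uM downward in half-log steps in 0.5% DMSO; activity was fitted in both directions versus vehicle.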

[18] = read-out: Transforming Growth Factor (TGFB1), TGFB1 (gene 7040); assay: LTEA_HepaRG_TGFB1: Life Technologies and Expression Analysis (LTEA) Assay for Transforming Growth Factor (TGFB1) Transporter using HepaRG (AID 2283533)
Summary of the method: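 Expression change of TGFB1 in human HepaRG cells is measured after a 48 h chemical exposure, up to 100 uM in 0.5% DMSO vehicle. Curves are fitted in both directions relative to the DMSO baseline.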

[19] = read-out: succinate dehydrogenase complex iron sulfur subunit B (SDHB), SDHB (gene 6390); assay: LTEA_HepaRG_SDHB: Life Technologies and Expression Analysis (LTEA) Assay for succinate dehydrogenase complex iron sulfur subunit B (SDHB) using HepaRG (AID 2283528)
Summary of the method: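 HepaRG, 48 h exposure, 8-pt half-log series from 100 uM in 0.5% DMSO, duplicates. Readout: SDHB mRNA by Fluidigm qRT-PCR vs housekeeping genes; bidirectional fit relative to DMSO.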

Measured: AC50

Signal transducer and activator of transcription 3 (Homo sapiens), sequence (P40763 whole entry, looked up): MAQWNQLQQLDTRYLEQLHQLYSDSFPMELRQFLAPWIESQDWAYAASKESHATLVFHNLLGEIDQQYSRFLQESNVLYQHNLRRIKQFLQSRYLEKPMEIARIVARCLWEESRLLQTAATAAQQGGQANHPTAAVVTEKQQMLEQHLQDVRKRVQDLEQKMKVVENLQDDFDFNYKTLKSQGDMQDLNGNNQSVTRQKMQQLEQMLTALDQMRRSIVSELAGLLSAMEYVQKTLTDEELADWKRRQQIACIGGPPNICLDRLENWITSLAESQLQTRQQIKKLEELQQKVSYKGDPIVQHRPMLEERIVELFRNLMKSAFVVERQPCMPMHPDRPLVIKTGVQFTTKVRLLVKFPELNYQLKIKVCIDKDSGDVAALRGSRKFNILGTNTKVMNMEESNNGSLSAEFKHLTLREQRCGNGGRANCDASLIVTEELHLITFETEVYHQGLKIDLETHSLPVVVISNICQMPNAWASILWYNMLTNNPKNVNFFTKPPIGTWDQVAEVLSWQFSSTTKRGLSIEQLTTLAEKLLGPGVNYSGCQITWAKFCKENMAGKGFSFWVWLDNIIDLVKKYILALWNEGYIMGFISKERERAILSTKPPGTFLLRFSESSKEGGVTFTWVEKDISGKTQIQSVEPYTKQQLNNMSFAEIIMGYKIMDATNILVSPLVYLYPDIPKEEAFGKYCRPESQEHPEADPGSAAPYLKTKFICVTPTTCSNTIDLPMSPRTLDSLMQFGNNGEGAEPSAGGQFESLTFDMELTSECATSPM
Cellular tumor antigen p53 (Homo sapiens), sequence (P04637 whole entry, looked up): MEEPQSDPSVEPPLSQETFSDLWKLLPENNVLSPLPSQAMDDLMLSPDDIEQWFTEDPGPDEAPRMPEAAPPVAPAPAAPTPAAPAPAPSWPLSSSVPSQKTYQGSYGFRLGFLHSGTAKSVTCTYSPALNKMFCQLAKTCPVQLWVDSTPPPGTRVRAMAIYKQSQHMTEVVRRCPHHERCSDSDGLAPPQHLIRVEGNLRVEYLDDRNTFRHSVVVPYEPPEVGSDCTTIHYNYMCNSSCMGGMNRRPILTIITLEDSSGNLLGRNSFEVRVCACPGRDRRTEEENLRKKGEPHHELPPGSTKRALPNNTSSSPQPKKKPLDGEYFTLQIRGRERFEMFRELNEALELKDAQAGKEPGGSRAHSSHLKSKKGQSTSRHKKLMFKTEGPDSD
Nuclear factor erythroid 2-related factor 2 (Homo sapiens), sequence (Q16236 whole entry, looked up): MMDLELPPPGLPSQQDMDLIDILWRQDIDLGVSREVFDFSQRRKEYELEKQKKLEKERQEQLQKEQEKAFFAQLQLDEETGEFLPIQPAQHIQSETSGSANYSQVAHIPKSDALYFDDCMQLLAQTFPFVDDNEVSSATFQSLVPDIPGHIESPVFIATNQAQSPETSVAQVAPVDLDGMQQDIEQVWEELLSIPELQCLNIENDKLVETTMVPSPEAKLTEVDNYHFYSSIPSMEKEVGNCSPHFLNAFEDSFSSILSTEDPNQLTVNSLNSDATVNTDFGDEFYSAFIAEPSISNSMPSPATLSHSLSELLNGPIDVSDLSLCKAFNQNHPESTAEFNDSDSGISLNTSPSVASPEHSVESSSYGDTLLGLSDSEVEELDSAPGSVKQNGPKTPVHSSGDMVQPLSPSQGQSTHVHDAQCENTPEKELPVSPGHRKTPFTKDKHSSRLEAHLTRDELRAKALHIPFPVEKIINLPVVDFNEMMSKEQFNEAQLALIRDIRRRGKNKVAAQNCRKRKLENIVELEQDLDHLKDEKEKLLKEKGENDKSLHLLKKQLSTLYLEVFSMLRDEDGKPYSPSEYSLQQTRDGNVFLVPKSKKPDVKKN
Nuclear factor NF-kappa-B p105 subunit (Homo sapiens), sequence (P19838 whole entry, looked up): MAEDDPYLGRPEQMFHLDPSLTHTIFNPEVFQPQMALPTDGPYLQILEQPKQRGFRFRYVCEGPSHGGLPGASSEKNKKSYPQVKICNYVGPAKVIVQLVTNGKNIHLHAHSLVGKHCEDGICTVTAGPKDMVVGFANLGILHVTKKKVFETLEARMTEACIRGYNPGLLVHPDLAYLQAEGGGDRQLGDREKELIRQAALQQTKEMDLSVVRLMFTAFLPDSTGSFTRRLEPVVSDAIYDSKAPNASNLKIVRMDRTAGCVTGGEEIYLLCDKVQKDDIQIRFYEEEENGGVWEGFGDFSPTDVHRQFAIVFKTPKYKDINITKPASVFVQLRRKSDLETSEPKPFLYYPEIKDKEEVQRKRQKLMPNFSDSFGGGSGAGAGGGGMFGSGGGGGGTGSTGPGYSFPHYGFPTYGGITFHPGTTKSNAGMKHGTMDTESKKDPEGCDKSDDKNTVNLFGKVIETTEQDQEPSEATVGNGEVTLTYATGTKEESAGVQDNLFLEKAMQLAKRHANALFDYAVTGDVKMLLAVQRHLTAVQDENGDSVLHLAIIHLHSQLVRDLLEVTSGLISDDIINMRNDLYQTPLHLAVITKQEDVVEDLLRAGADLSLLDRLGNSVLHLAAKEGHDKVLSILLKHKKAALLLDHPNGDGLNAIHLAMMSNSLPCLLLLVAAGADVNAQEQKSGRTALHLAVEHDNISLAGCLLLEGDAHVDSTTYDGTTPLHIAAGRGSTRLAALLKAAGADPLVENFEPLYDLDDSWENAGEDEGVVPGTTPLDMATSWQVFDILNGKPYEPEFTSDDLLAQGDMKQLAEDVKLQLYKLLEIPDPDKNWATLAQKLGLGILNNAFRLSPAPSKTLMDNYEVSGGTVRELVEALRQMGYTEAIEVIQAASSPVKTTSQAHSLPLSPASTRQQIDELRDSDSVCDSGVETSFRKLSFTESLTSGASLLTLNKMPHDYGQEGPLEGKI

CCOc1nc(F)cc2nc(S(=O)(=O)Nc3c(Cl)cccc3Cl)nn12
inactive: [1] | [2] | [3] | [4] | [6] | [7] | [8] | [9] | [10] | [11] | [12] | TIMP1, TIMP1 (gene 7076) | [13] | [14] | [15] | [16] | [17]
active: [5] 50 µM

CC(C)(C)C(=O)C(Oc1ccc(Cl)cc1)n1cncn1 (stereo unspecified)
active: [14] 33 µM | [16] 6.35 µM
inactive: [1] | [2] | [3] | [4] | [5] | [6] | [7] | [8] | [9] | [10] | [12] | [18] | [13] | [15] | [17]

Cn1c(-c2ccccc2)cc(-c2ccccc2)[n+]1C
active: [1] 10.7 µM | [4] 88.3 µM | [5] 34.5 µM | [9] 22.5 µM | [10] 18.6 µM | [11] 50 µM | TIMP1, TIMP1 (gene 7076) 82.9 µM | [13] 72.2 µM | [14] 50 µM | [15] 86.5 µM | [16] 39.9 µM | [17] 75.2 µM
inactive: [3] | [6] | [7] | [8] | [19] | [12] | [18]

CCNC(=O)NC(=O)C(C#N)=NOC
active: [1] 50 µM | [5] 74.2 µM | [13] 0.27 µM | [17] 0.306 µM
inactive: [3] | [4] | [6] | [7] | [8] | [9] | [10] | [11] | [12] | TIMP1, TIMP1 (gene 7076) | [14] | [16]

CN=C=S
inactive: [1] | [2] | [3] | [4] | [5] | [6] | [7] | [8] | [9] | [10] | [11] | [12] | TIMP1, TIMP1 (gene 7076) | [13] | [14] | [15] | [16] | [17]

CC(C)C1(C)N=C(c2ncccc2C(=O)O)NC1=O (stereo unspecified)
inactive: [1] | [3] | [4] | [5] | [6] | [7] | [8] | [19] | [9] | [10] | [11] | [12] | [13] | [14] | [15] | [16] | [17]

COc1cc(Cl)c(OC)cc1Cl
inactive: [1] | [2] | [3] | [4] | [5] | [6] | [7] | [9] | [10] | [11] | [12] | [18] | [13] | [14] | [15] | [17]
active: [16] 2.69 µM

COCC(=O)N(c1c(C)cccc1C)C(C)C(=O)OC (stereo unspecified)
inactive: [1] | [3] | [4] | [5] | [6] | [7] | [8] | [9] | [10] | [11] | [12] | [18] | [13] | [14] | [15] | [16] | [17]

CS(=O)(=O)c1cc(C(F)(F)F)ccc1C(=O)c1cnoc1C1CC1
inactive: [1] | [2] | [3] | [4] | [5] | [6] | [7] | [8] | [9] | [10] | [11] | [12] | [13] | [14] | [15] | [16] | [17]
